Measurements taken from PubChem BioAssay AID1159580 (chemical genetic matrix, 2015).
Values joined by “and” are separate entries in the source; they are usually repeats but may differ in a detail not shown here. Equal values may be shown once. About 2,000 (36%) of roughly 5,500 compounds were called active. Roughly 18% stayed inconclusive and do not appear here. No stated cut-off is given here; in the data, active means normalized growth mostly below about 0.91 (no sharp cut-off); inconclusive means no clear call, values can overlap the other calls; inactive means mostly above about 0.92. The list shows a part of the results.

Assay: chemical genetic growth profiling, strain panel (AID 1159580);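 further: tested at 20 µM; growth read once vehicle control cultures reached saturation at 30 °C; 1 = growth at the plate median or of vehicle wells; lower values mean less growth of the strain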
Conditions: S. cerevisiae deletion strains, growth OD

Measured: normalized growth

Cc1cc(NC(=O)C2=C(O)c3ccccc3S(=O)(=O)N2C)no1
inactive: locus YAL021C, strain ccr4, active compounds read low 0.959 | locus YAL026C, strain drs2, active compounds read low 0.97 | locus YAL030W, strain snc1, active compounds read low 0.969 | locus YBL061C, strain skt5, active compounds read low 0.965 | locus YBR009C, strain hhf1, active compounds read low 0.961 | locus YBR021W, strain FUR4, active compounds read low 1.01 | locus YBR023C, strain chs3, active compounds read low 0.967 | locus YBR171W, strain sec66, active compounds read low 0.926 | locus YBR229C, strain ROT2, active compounds read low 0.991 | locus YBR231C, strain swc5, active compounds read low 0.972 | locus YBR279W, strain paf1, active compounds read low 0.992 | locus YCL011C, strain gbp2, active compounds read low 0.982 | locus YCL016C, strain dcc1, active compounds read low 0.968 | locus YCL029C, strain bik1, active compounds read low 0.958 | locus YCL069W, strain vba3, active compounds read low 0.963 | locus YCR088W, strain abp1, active compounds read low 0.964 | locus YDL005C, strain med2, active compounds read low 0.984 | locus YDL035C, strain GPR1, active compounds read low 0.981 | locus YDL040C, strain nat1, active compounds read low 0.964 | locus YDL074C, strain BRE1, active compounds read low 1.03 | locus YDL101C, strain DUN1, active compounds read low 0.997 | locus YDL134C, strain PPH21, active compounds read low 0.995 | locus YDL192W, strain arf1, active compounds read low 0.952 | locus YDR001C, strain nth1, active compounds read low 0.95 | locus YDR069C, strain doa4, active compounds read low 0.99 | locus YDR101C, strain arx1, active compounds read low 1.01 | locus YDR137W, strain rgp1, active compounds read low 1 | locus YDR150W, strain NUM1, active compounds read low 0.975 | locus YDR159W, strain sac3, active compounds read low 0.983 | locus YDR162C, strain NBP2, active compounds read low 0.961 | locus YDR195W, strain ref2 0.965 | locus YDR297W, strain sur2, active compounds read low 0.973 | locus YDR318W, strain mcm21, active compounds read low 0.966 | locus YDR334W, strain swr1, active compounds read low 0.963 | locus YDR335W, strain msn5, active compounds read low 0.964 | locus YDR388W, active compounds read low 0.945 | locus YDR392W, strain spt3, active compounds read low 0.905 | locus YDR502C, strain sam2, active compounds read low 0.98 | locus YEL003W, strain gim4, active compounds read low 0.959 | locus YEL037C, strain rad23, active compounds read low 0.961 | locus YEL061C, strain CIN8 (second series), active compounds read low 0.951 | locus YEL061C, strain CIN8, active compounds read low 0.977 | locus YER015W, strain faa2, active compounds read low 0.98 | locus YER016W, strain bim1, active compounds read low 0.946 | locus YER110C, active compounds read low 0.937 | locus YER111C, strain swi4, active compounds read low 0.962 | locus YER155C, strain BEM2 (second series), active compounds read low 0.976 | locus YER155C, strain BEM2, active compounds read low 0.975 | locus YER167W, strain BCK2, active compounds read low 0.985 | locus YFR010W, strain ubp6, active compounds read low 1 | locus YGL078C, strain dbp3, active compounds read low 0.965 | locus YGL086W, strain mad1, active compounds read low 0.999 | locus YGL167C, strain pmr1, active compounds read low 0.978 | locus YGL173C, strain kem1, active compounds read low 0.984 | locus YGL227W, strain vid30, active compounds read low 0.973 | locus YGL240W, strain doc1, active compounds read low 0.995 | locus YGL248W, strain PDE1, active compounds read low 0.994 | locus YGL253W, strain hxk2, active compounds read low 0.957 | locus YGR078C, strain PAC10, active compounds read low 0.995 | locus YGR135W, strain pre9, active compounds read low 0.929 | locus YGR252W, strain gcn5, active compounds read low 0.998 | locus YHR013C, strain ard1, active compounds read low 0.98 | locus YHR027C, strain rpn1, active compounds read low 0.97 | locus YHR030C, strain SLT2, active compounds read low 0.965 and 0.916 | locus YHR079C, strain IRE1 (second series), active compounds read low 0.939 | locus YHR079C, strain IRE1, active compounds read low 0.93 | locus YHR094C, strain hxt1, active compounds read low 0.945 | locus YHR129C, strain ARP1, active compounds read low 0.972 | locus YHR142W, strain chs7, active compounds read low 0.991 | locus YHR200W, strain rpn10, active compounds read low 0.947 | locus YIL066C, strain RNR3, active compounds read low 1.01 | locus YIL073C, strain SPO22, active compounds read low 0.881 | locus YIL125W, strain kgd1, active compounds read low 0.939 | locus YIR030C, strain dcg1, active compounds read low 0.928 | locus YJL092W, strain hpr5, active compounds read low 0.97 | locus YJL095W, strain BCK1 (second series), active compounds read low 0.971 | locus YJL095W, strain BCK1, active compounds read low 1.01 and 0.962 | locus YJL115W, strain asf1, active compounds read low 0.966 | locus YJL129C, strain trk1, active compounds read low 0.924 | locus YJL134W, strain LCB3, active compounds read low 0.965 | locus YJL154C, strain vps35, active compounds read low 0.939 | locus YJL164C, strain tpk1, active compounds read low 0.974 | locus YJL166W, strain qcr8, active compounds read low 1 | locus YJL168C, strain set2, active compounds read low 0.953 | locus YJL187C, strain SWE1 (second series), active compounds read low 1 | locus YJR043C, strain POL32, active compounds read low 1.02
active: locus YDL185W, strain tfp1, active compounds read low 0.876
